The full list was thinned out, with hits kept by preference.
LmPK inhibitor: qHTS Assay for Inhibitors of Leishmania Mexicana Pyruvate Kinase (LmPK) | Q27686 | purified LmPK, Kinase-Glo ATP luminescence, 1 h | Potency, µM (titrated, usually from 57.5 µM), inactives show at the top dose activity change, negative = inhibition, actives largely listed as inhibitors | hit rate 0.37% among 290,000; further: potency means the concentration at half of the fitted maximal effect; on the % scale 0 is the no-effect control and ±100 the full control effect
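qHTS format; LmPK 0.1 nM; substrates PEP 0.5 mM and ADP 0.1 mM. One-hour room-temperature incubation, then coupled luciferase luminescence; 0.5 nM enzyme wells mark activation.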
Giardia FBPA inh: qHTS Assay for Inhibitors of Fructose-1,6-bisphosphate Aldolase from Giardia Lamblia; A8B2U2; hit rate 0.71% among 290,000; AID 2451, 2010; purified Giardia FBPA; Potency, µM (doses to about 59.6 µM), for the others: at the top dose activity, negative = inhibition, most hits filed as inhibitors; further: potency means the concentration at half of the fitted maximal effect; on the % scale 0 is the no-effect control and ±100 the full control effect; nearly all actives have a fitted effect of over 55% in size
Target sequence (A8B2U2 whole entry, looked up): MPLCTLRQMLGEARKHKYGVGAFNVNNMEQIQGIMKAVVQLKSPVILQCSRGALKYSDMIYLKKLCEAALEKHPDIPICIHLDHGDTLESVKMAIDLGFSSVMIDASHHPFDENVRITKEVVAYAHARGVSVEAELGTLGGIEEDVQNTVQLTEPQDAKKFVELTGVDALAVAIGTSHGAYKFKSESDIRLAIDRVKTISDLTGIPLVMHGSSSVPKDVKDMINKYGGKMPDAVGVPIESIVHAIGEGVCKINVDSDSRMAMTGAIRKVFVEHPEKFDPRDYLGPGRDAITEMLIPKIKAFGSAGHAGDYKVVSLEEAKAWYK
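40 nM FBPA preincubated 10 min at RT with compound (up to 57.5 uM final), then substrate plus GAPDH/TPI/NAD/arsenate coupling and diaphorase/resazurin added. Fluorescence read after 20 min at RT, 525/598 nm.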
Shiga toxin inh: A qHTS for Small Molecule Inhibitors of Shiga Toxin | Vero cells, Shiga toxin protein synthesis inhibition reporter | inhibition, % at 38.7 µM | hit rate 9.2% among 290,000; in the data active means inhibition mostly above about 28%, no sharp cut-off; inactive means mostly below about 43%; further: 0% is about no effect
TbPYK inhibitor: qHTS of Trypanosoma Brucei Inhibitors; TbPYK enzyme, Kinase-Glo Plus ATP luminescence, 45 min; Potency, µM (titrated, usually from 76.8 µM), without a hit: top-dose activity, negative = inhibition, hits mostly inhibitors; pyruvate kinase (Trypanosoma brucei), Q57TT1; hit rate 0.12% among 410,000; further: potency means the concentration at half of the fitted maximal effect; on the % scale 0 is the no-effect control and ±100 the full control effect; nearly all actives have a fitted effect of over 50% in size
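Screened from lowest to highest concentration, compounds were pinned into TbPYK/substrate mixtures, and ADP (130 uM final) was added. Plates sat at room temperature for 45 min prior to Kinase-Glo Plus detection by luminescence.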
RE007 growth inh: qHTS Assay for Inhibitors of the HIV-1 protein Vpr; S. pombe RE007 Vpr strain, BacTiter-Glo ATP luminescence, 24 h; Potency, µM (series often up to 92.2 µM), for the others: at the top dose activity change, negative = less growth, actives largely listed as inhibitors; hit rate 0.21% among 360,000; AID 651644, 2012; active means well fitted falling curve with a large enough effect; inconclusive means small, poorly fitted or top-dose-only effect; inactive means no such curve, though single readings can be large or run the other way; further: potency means the concentration at half of the fitted maximal effect; on the % scale 0 is the no-effect control and ±100 the full control effect; nearly all actives have a fitted effect of over 50% in size
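Fission yeast strain RE007, carrying one chromosomally integrated HIV-1 vpr copy, was seeded at OD 0.01 in PMG+AL medium with 23 nL pinned compound. After 24 h at 30 °C and 99% humidity, viability was read by BacTiter-Glo luminescence.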
CHX counter: Cycloheximide Counterscreen for Small Molecule Inhibitors of Shiga Toxin; cell reporter, cycloheximide protein synthesis inhibition counterscreen; max response, %; hit rate 12% among 300,000; AID 2314, 2010; in the data active means max response mostly above about 13%, no sharp cut-off; inactive means mostly below about 14%; further: read at 38.3 µM for the half of the compounds with a filed dose; 0% is about no effect
Numbers without * were called inactive; ? = inconclusive; . = no result given; [ ] = another dose, or the depositor's remark. Unless noted, the call rests on the fitted dose curve; in most records, active means well fitted curve in the direction sought with a large enough effect; inconclusive means small, poorly fitted or top-dose-only effect, or another doubt; inactive means no such curve, though single readings can be large; an effect the other way counts as inactive or inconclusive.

SMILES	LmPK inhibitor	Giardia FBPA inh	Shiga toxin inh	TbPYK inhibitor	RE007 growth inh	CHX counter
Cc1ccnc(NC(=O)CS(=O)(=O)c2ccccc2)c1	-3%	7%	89*	-1%	1%	13
CCCCCCCC/C=C\CCCCCCCC(=O)N[C@H](CO)Cc1ccc(O)cc1	.	-16%	-2	.	.	7
O=S(=O)(Nc1cccc(-c2nc3cccnc3s2)c1)c1cccs1	-4%	14%	50*	-5%	11%	18*
Cc1ccc(-c2cn3c(n2)SCC3)cc1	2%	6%	141*	-1%	6%	43*
Nc1n[nH]c(C2CC2)c1N=Nc1ccc(Cl)c(Cl)c1	2%	5%	51*	6%	?	22
NCCC(=O)O	.	6%	.	.	.	.
Cc1ccc(C(=O)Nc2ccc3c(c2)OCCO3)o1	?	-15%	35	-19%	-13%	31*
CCC(=O)CCC(=O)c1ccc2ccccc2c1	-2%	0%	125*	-2%	-15%	55*
COc1ccc2c(c1)c1c(c(=O)n(-c3ccccc3C)c(=O)n1CC(N)=O)n2C	.	.	.	-6%	.	.
Cc1ccc(N=Nc2c(C)[nH]n(-c3ccccc3)c2=O)cc1Br	5%	?	17	5%	2%	5
Brc1ccc(CSc2nnc(-c3ccco3)o2)cc1	-1%	-1%	69*	8%	-23%	63*
CC(N)C(=O)c1ccccc1 (configuration not stated)	.	.	.	1%[157 µM]	.	.
Cc1ccc(NC(=O)c2ccc3nc[nH]c3c2)cc1C	2%	4%	74*	-22%	.	46*
COc1ccc(N2C(=O)CC(Sc3nnc(-c4ccccc4)o3)C2=O)cc1 (configuration not stated)	2%	-1%	12	.	-14%[3.69 µM]	4
CCOc1ccccc1C(=O)N[C@H](C(=O)Nc1nc2c(s1)CCCC2)C(C)C	1%	-6%	38*	0%	0%	21*
COc1cccc(N2CCN(S(=O)(=O)c3cc(-c4cc(C)no4)ccc3C)CC2)c1	.	.	.	2%	.	.
CC(C)N1CCc2c(sc(NC(=O)c3nc4ccccc4s3)c2C(N)=O)C1	0%	-11%	47	1%	0%	18
Cc1ccnc(NC(=O)C2CCN(S(=O)(=O)c3cccc(C(F)(F)F)c3)CC2)c1	-3%	.	39	-5%	-8%	14*
Fc1ccc(NC(=S)NCc2ccccn2)cc1	1%	-12%	46*	-6%	-12%	16*
O=C(c1cc2c(s1)-c1ccccc1OC2)N1CCc2ccccc2C1	-5%	0%	56*	2%	-5%	87*
CCOC(=O)c1ccc(COC(=O)c2nonc2N)cc1	-3%	7%	3	-4%	0%	22*
CC(C)(C)Nc1oc(-c2ccccc2)nc1-c1ccccc1F	.	-5%	.	.	.	.
Cc1cc(OCC(=O)N(C)C2CCCCC2)cc(C)c1Cl	-6%	0%	91*	-1%	-16%	42*
Cc1cc(C)cc(NC(=O)CCc2c(C)nn(-c3ccc(N4CCCCC4)nn3)c2C)c1	0%	14%	51*	1%	24%	48*
C/C(=N\NC(=O)C(N)=O)c1ccc(OC(F)F)cc1	-7%	-1%	11	0%	-15%	14
SMILES	LmPK inhibitor	Giardia FBPA inh	Shiga toxin inh	TbPYK inhibitor	RE007 growth inh	CHX counter
O=C(Nc1ccc2c(c1)C(=O)NC2=O)c1ccccc1	-5%	-19%	1	-2%	-16%	-2
CCOC(=O)c1c(C)[nH]c(C)c1S(=O)(=O)N1CCC(C(=O)N2CCN(c3cccc(C)c3)C(C)C2)CC1 (configuration not stated)	.	.	.	-5%	.	.
COCCN=C1NN=C(c2ccc(NC(C)=O)cc2)CS1	0%	-5%	1	-20%	5%	-3
COC(=O)c1ccc(NC(=O)C2(S(=O)(=O)c3ccc(C)cc3)CC2)cc1	.	.	.	-2%	.	.
Cc1cccc(CNC(=O)CN2C(=O)C3CCCCN3c3ccc(C(=O)N4CCCC4)cc32)c1 (configuration not stated)	.	.	.	-1%	.	.
CC1CCC(C(C)C)C(P(=O)(c2ccccc2)c2ccccc2)C1 (configuration not stated)	.	0%	37	.	.	1
Cc1occc1-c1nnc(SCC(N)=O)o1	-2%	3%	35	-6%	-21%	14
COc1ccc(-c2cn3c(n2)sc2cc(C(=O)NCCc4ccc(OC)cc4OC)ccc23)cc1	.	.	.	-3%	.	.
Cc1nnc(SCCC(=O)Nc2ccc(F)cc2)s1	-1%	4%	5	-7%	12%	7
CN1CCN(c2ccc(C=O)cc2)CC1	-4%	4%	-4	-4%	-1%	9
COc1cc(NC(=O)CSc2nc(C)cs2)cc(OC)c1	-2%	21%	5	-6%	-5%	9
OC[C@@H]1O[C@H](OC2[C@@H](O)[C@@H](O)[C@@H](O)O[C@@H]2CO)[C@H](O)[C@@H](O)[C@@H]1OC1O[C@H](CO)[C@@H](O)[C@H](O)[C@@H]1O (some centres not stated)	.	-19%	-5	.	.	-4
Cc1ccccc1C(=O)O/N=C(\N)c1ccncc1	?	1%	53*	-7%	-5%	61*
CC1=CC(C)(C)Nc2ccc(OS(=O)(=O)c3ccc(C)cc3)cc21	5%	26%	40*	2%	7%	31
N#Cc1nc(NCC2CC2)nc(Nc2ccccc2)n1	.	0%	.	.	.	.
CS(=O)(=O)CCC(C(=O)Nc1cccc(C(F)(F)F)c1)N1Cc2ccccc2C1=O (configuration not stated)	.	.	.	-2%	.	.
COc1ccc(C(=O)CCC(=O)Nc2ccccc2C)cc1	.	.	.	3%	.	.
COc1ccc(-c2oc3ncn4nc(COc5ccccc5C)nc4c3c2-c2ccc(OC)cc2)cc1	.	.	.	-7%	.	.
CC(C)CCSc1nc(N)c(C#N)cc1C#N	3%	-3%	11	-2%	0%	33*
CCCCOc1ccc(C(=O)NCCc2cccs2)cc1	-15%	14%	123*	.	.	43*
C[C@]12CCC(=O)C=C1CC[C@@H]1[C@@H]2[C@@H](O)C[C@@]2(C)[C@H]1CC[C@]2(O)C(=O)COP(=O)(O)O	.	.	.	-5%	.	.
O=C(Nc1cccc(-c2cnc3ccccc3n2)c1)C1CC(=O)N(c2ccccc2)C1 (configuration not stated)	3%	.	25	-7%	-9%	18
CCOc1cc(/C=C/c2ccc3cccc([N+](=O)[O-])c3n2)ccc1O	7%	-5%	19	-4%	-10%	13*
Cc1ccc(Cl)cc1N1CCN(C(=O)c2cnn(C)c2C2CCN(C(=O)OC(C)(C)C)CC2)CC1	.	.	.	-7%[15.4 µM]	.	.
COc1ccc(CNc2ccc3c(c2)ncn3-c2ccccc2OC)cc1	0%	-3%	45	-27%	2%	-1
CCC1(c2ccc(Cl)cc2)NC(=S)N(c2ccccc2)N1 (configuration not stated)	-2%	11%	37	-25%	23%	14*
C1CCN=C(Nc2nc3c(s2)CCCC3)CC1	-7%	-23%	120*	4%	-17%	39*

Screening results from PubChem BioAssay.
